Source: PubChem (several laboratories)
SENP6 block: blocks the human protease SENP6 | actives 1.8% (n = 330,000) | Q9GZR1 | inhibition, % at 10 µM | AID 2599 | Recombinant SENP6 catalytic domain, aminoluciferin luminescence;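 active means inhibition above about 50% at the single tested dose, limit read from the data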
SENP8 block-1: SENP8 (human) protease inhibition; inhibition, % at 20 µM; actives 0.64% (n = 360,000); Q96LD8; recombinant SENP8, Nedd8 substrate fluorescence; in the data active means inhibition mostly above about 40%, no sharp cut-off; inactive means mostly below about 27%
HSP90 inh: inhibitors of HSP90 luciferase refolding in rabbit reticulocyte lysate. actives 0.91% (n = 290,000). inhibition, % at 5.6 µM. luciferase refolding luminescence, 3 h;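 active means inhibition above the screen-wide mean plus 3 SD, computed separately per campaign, cut at about 16% in these data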;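 further: inhibitors lower the luminescence because luciferase stays unfolded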
SENP8 block-2: blocks the human protease SENP8; purified SENP8, Z-RLRGG-aminoluciferin cleavage, luminescence; inhibition, % at 10 µM; actives 1.2% (n = 330,000); in the data active means inhibition above about 50%
SENP7 inh: SENP7 protease inhibition | Q9BQF6 | recombinant SENP7, Z-RLRGG-aminoluciferin luminescence, 40 min | inhibition, % at 5 µM | actives 1.5% (n = 330,000);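 active means inhibition above about 50% at the single test dose, limit read from the data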
HSP90 inh confirm: HSP90 inhibition, confirmation assay | shares compounds with HSP90 inh | rabbit reticulocyte lysate, luciferase refolding luminescence, 3 h | inhibition, % at 5.9 µM | actives 64% (n = 2,300); in the data active means inhibition above about 18%
FLuc counter: firefly luciferase inhibition, HSP90 counter-screen; shares compounds with HSP90 inh; purified native firefly luciferase, luminescence; inhibition, % at 5.9 µM; actives 48% (n = 2,300); AID 1847;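 active means inhibition above the mean inhibition of all tested sample wells plus 3 SD, cut at about 10% in these data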
Target sequence (P08659 whole entry, looked up): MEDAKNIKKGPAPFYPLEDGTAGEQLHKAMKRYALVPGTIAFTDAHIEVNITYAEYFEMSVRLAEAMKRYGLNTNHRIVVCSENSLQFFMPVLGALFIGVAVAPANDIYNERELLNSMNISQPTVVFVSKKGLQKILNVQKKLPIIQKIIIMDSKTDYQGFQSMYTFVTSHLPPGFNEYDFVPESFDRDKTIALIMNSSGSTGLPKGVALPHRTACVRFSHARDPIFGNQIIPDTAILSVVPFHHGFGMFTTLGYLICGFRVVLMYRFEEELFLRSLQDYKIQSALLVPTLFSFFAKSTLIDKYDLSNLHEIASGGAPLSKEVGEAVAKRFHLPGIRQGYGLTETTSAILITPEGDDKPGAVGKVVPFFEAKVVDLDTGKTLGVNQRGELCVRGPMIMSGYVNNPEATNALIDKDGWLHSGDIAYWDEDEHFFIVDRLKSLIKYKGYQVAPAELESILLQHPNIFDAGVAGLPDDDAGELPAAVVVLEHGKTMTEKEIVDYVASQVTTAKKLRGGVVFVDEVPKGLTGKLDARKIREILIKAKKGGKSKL
Each line names hits and unclear results; the compound was inactive in the other large screens (follow-up assays come after a bar, where shown). Sampled rows, rich in hits. Any-hit rate of the full collection: about 2.8%.

COc1ccc(-c2nc3ccccc3c(=O)o2)cc1OC	none
Cc1cc(NCC(c2ccccc2)c2ccccc2)n2ncnc2n1	none
CC(=O)NC1=C(Nc2ccc(N(C)C)cc2)C(=O)c2ccccc2C1=O	SENP8 block-1 44, HSP90 inh 21 | HSP90 inh confirm inactive | FLuc counter inactive
CC1(c2nnc(-c3ccc(F)cc3)o2)CC(c2cccnc2)=NO1 (stereo unspecified)	none (no result: HSP90 inh)
COCCCNC(=O)c1c(N)n(-c2ccccc2)c2nc3ccccc3nc12	none
Cc1ccc(CNC(=O)c2ccc(N3CCC4(CC3)CC(c3ccccc3)=NO4)c(NC(=O)c3cccc(C)c3)c2)cc1	none (no result: HSP90 inh)
Cc1cc(C(=O)N/N=C2\CCCC(=O)C2)c(C)n1-c1ccccc1	HSP90 inh 31.5 | HSP90 inh confirm inactive | FLuc counter inactive
O=C(NNC(=O)c1cc2cc(Br)ccc2oc1=O)c1ccc(O)cc1O	none
COc1ccccc1C(=O)Nc1nc2ccccc2s1	SENP6 block 100, HSP90 inh 91, SENP8 block-2 97, SENP7 inh 100 | HSP90 inh confirm 96 | FLuc counter 93
C=C(C)COc1ccc(-c2nc(N)ncc2-c2ccc(Cl)cc2)c(O)c1	none
CC(C)(C)c1ccc(C(=O)N2CCN(Cc3ccccc3)CC2)cc1	HSP90 inh 21.7 | HSP90 inh confirm inactive | FLuc counter inactive
OCCNC(=S)Nc1cc(Cl)cc(Cl)c1	HSP90 inh 18 | HSP90 inh confirm inactive | FLuc counter inactive
NC1=CC(=O)C(=O)c2ccccc21	none (no result: SENP6 block, HSP90 inh, SENP8 block-2, SENP7 inh)
COCCNc1c(-c2cc3ccc(C)c(C)c3[nH]c2=O)nc2ccccn12	HSP90 inh 21 | HSP90 inh confirm inactive | FLuc counter inactive
O=C1c2cccc(O)c2C(=O)c2c(O)cc(CO)cc21	none (no result: SENP8 block-1, HSP90 inh)
Cc1cc2nc3ccc(=[N+](C)C)cc-3sc2cc1N	SENP8 block-1 57, HSP90 inh 82 (no result: SENP6 block, SENP8 block-2, SENP7 inh) | HSP90 inh confirm 89 | FLuc counter 38
Cc1ncc(C[n+]2csc(CCOC(=O)C34CC5CC(CC(C5)C3)C4)c2C)c(N)n1	HSP90 inh 50 | HSP90 inh confirm inactive | FLuc counter inactive
COc1cc(/C=N/Nc2ccc(Cl)c(C(=O)O)c2)ccc1OC(=O)c1ccccc1F	HSP90 inh 54 | HSP90 inh confirm 80 | FLuc counter inactive
CC(C)n1nc(C(=O)Nc2ccc(-n3cnnn3)cc2)c2ccccc2c1=O	none (no result: HSP90 inh)
Fc1ccccc1OCCSc1nnnn1-c1ccccc1	HSP90 inh 25 | HSP90 inh confirm 29 | FLuc counter inactive
CN(C)S(=O)(=O)Oc1ccsc1C(=O)Nc1ccc(Cl)c(Cl)c1	HSP90 inh 20 | HSP90 inh confirm inactive | FLuc counter inactive
COc1ccc(C(=O)c2ccccc2O)c(O)c1	none (no result: HSP90 inh)
CCc1nnc(NC(=O)c2n[nH]c(=O)c3ccccc23)s1	HSP90 inh 26.4 | HSP90 inh confirm inactive | FLuc counter inactive
Cc1ccccc1C(=O)NNC(=S)NC(=O)c1ccc(Cl)cc1Cl	none
Cc1cc(C)nc(N/C(=N/S(=O)(=O)Cc2ccccc2)Nc2ccccc2)n1	none
CCOC(=O)CN1C(=O)S/C(=C/C=C/c2ccc(N(C)C)cc2)C1=O	HSP90 inh 39 | HSP90 inh confirm inactive | FLuc counter inactive
CCC(=O)N1CCc2cc(S(=O)(=O)N(CC)c3cccc(C)c3)ccc21	HSP90 inh 62 | HSP90 inh confirm inactive | FLuc counter inactive
OC(COc1cccc2ccccc12)CN1CCN(c2ccccc2)CC1 (stereo unspecified)	none | HSP90 inh confirm inactive | FLuc counter inactive
COc1cccc(/C=C/C(=O)NCc2ccc3c(c2)OCO3)c1	none
Cc1nc(SCc2cccc(C(=O)O)c2)nc2c1CCCC2	HSP90 inh 18 | HSP90 inh confirm 47 | FLuc counter 18
CCN(CC)c1ccc(C2C(C(=O)OC(C)C)C(=O)CC(C)(O)C2C(=O)OC(C)C)cc1 (stereo unspecified)	HSP90 inh 31.6 | HSP90 inh confirm inactive | FLuc counter inactive
Cc1ccsc1C(=O)Nc1nc2ccccc2[nH]1	SENP6 block 99, HSP90 inh 22, SENP8 block-2 95, SENP7 inh 98 | HSP90 inh confirm 38 | FLuc counter 29
COC(=O)c1ccc(N=NNc2cccc(Br)c2)cc1	none (no result: SENP6 block, SENP8 block-2, SENP7 inh)
CC(=O)c1ccc(N=Nc2c(C)[nH]n(-c3ccccc3)c2=O)cc1	SENP8 block-1 48, HSP90 inh 35 | HSP90 inh confirm 60 | FLuc counter inactive
CCOc1ccc(Nc2ncnc3c2cnn3Cc2ccccc2)cc1	HSP90 inh 23 | HSP90 inh confirm inactive | FLuc counter inactive
CCOC(=O)CNC(=O)c1sc(NC(=O)c2cccc(F)c2)nc1C	HSP90 inh 32 | HSP90 inh confirm 32 | FLuc counter inactive
Cc1nc2c(-c3ccc(F)cc3)c(C)nn2c(C)c1CCC(=O)NCCN1CCOCC1	HSP90 inh 40 | HSP90 inh confirm inactive | FLuc counter inactive
COc1cccc(-c2cc3nc4c(c(NCC(C)(C)CN(C)C)n3n2)CCCC4)c1	HSP90 inh 46 | HSP90 inh confirm 44 | FLuc counter inactive
COc1ccc(-c2csc(-c3ccc(C(=O)O)cc3)n2)cc1	HSP90 inh 19 | HSP90 inh confirm 39 | FLuc counter inactive
N#C/C(=C\c1cn(CC(=O)O)c2ccccc12)C(=O)NCc1ccccc1	none
Cc1cccc(NC(=S)NC(=O)/C=C/c2ccco2)n1	HSP90 inh 18 | HSP90 inh confirm inactive | FLuc counter inactive
COC(=O)c1c(C)[nH]c(C(=O)OC(C)C(=O)N(C)C2CCCCC2)c1C (stereo unspecified)	none (no result: HSP90 inh)
CCC(Sc1nc(C)cc(=O)[nH]1)C(=O)Nc1nc2c(s1)CCCC2 (stereo unspecified)	none
Cc1nn(C)cc1C(=O)Nc1ccc2c(c1)OCCO2	HSP90 inh 19 | HSP90 inh confirm 21 | FLuc counter inactive
COc1ccc(NS(=O)(=O)c2ccc(NC(=S)NC(=O)c3cccnc3)cc2)nn1	none
CCN(CC)C(=O)C1CCCN(C(=O)c2ccc3nc(-c4cccc(OC)c4)oc3c2)C1 (stereo unspecified)	none (no result: SENP6 block, HSP90 inh, SENP8 block-2, SENP7 inh)
COc1cc(-c2cc(=O)c3c(O)cc(O)cc3o2)cc(OC)c1OC	none (no result: SENP6 block, HSP90 inh, SENP8 block-2, SENP7 inh)
C=CCN=c1scc(-c2ccc(F)cc2)n1/N=C/c1ccccn1	none
Cc1ccccc1NC(=S)NNC(=O)c1csc2c1CCC(C)C2 (stereo unspecified)	HSP90 inh 67 | HSP90 inh confirm 61 | FLuc counter 52
Cn1ccc(C(=O)Nc2ccc3c(c2)OCCO3)n1	none
CCn1c(SCC(=O)Nc2nccs2)nnc1-c1ccccc1	none
Clc1cccc(CSc2ccc(-c3ccco3)nn2)c1	none
CC(=O)Oc1cc(OC(C)=O)c2c(C)cc(=O)oc2c1	HSP90 inh 21 | HSP90 inh confirm inactive | FLuc counter inactive
NC(=S)NCc1cccnc1	none
Nc1nc(NCCO)nc(NC2CCCCC2)c1[N+](=O)[O-]	none
c1ccc(-c2nnc(-c3ccccn3)nc2NC2CCCCC2)cc1	HSP90 inh 22 | HSP90 inh confirm 16 | FLuc counter inactive
O=C(NCCc1cccs1)c1ccc(Cl)cc1	HSP90 inh 19 | HSP90 inh confirm 45 | FLuc counter 41
